From the OligoGym collection come the findings set out here.
Further: reference of the scale not given here.

The first test has as its target CLN5. Put plainly: pooled miR-30 sensor sort-seq; sequence = guide strand. The settings on record: shRNA.
As to TTGACAATAAGGATCAGGTTTT, the sensor-assay potency score (higher = more potent) was -0.121.
The sequence TTTCCTTCCAGTGAACATCATC displayed a sensor-assay potency score (higher = more potent) of -0.843.
Same read-out and setting: under TATAAAACAAATAGAACTGTTT stands -0.137; under TTCAATGTCATCATCACCCTCC, 0.818.
For TACATAACTGATATGAACCATA, the sensor-assay potency score (higher = more potent) was -0.617.
With TTCATTGTCCTGTTTCACCCAC, the sensor-assay potency score (higher = more potent) was 0.245.
In the case of TAGGTAAAAACCAATATTCAAA, the sensor-assay potency score (higher = more potent) is -1.15.
The same measure, in the same setting: then TTGCCAGTTAATGTACTTCTGA, with -0.714; and TTATAAAACAAATAGAACTGTT, with -0.281; and TTTCTATGTTCTTGAACTCTGC, with -0.7.
For TTAACTTTATGCACCAAGGAAG, the sensor-assay potency score (higher = more potent) was -0.963.
In turn, TTCTTGTATAGTTGGTTTCTAT returned a sensor-assay potency score (higher = more potent) of -0.695.
Sequence TATAGTTGCTACTTGAACTAAT returned a sensor-assay potency score (higher = more potent) of -0.263.

Another test addresses CLRN3. Described as above. The conditions noted are these: shRNA.
TAAAACTGCAAACTTTTTCTTT: the sensor-assay potency score (higher = more potent) is -0.472.
Still for that read-out and setting: under TTGTCCAGAGAAGCTAACCAGT stands -1.23.
Regarding TCTAACAGCAATCGTACTGGTG, the sensor-assay potency score (higher = more potent) is -0.061.
For the sequence ATTTGGAACAACTCTTCGGAGA, the sensor-assay potency score (higher = more potent) was -1.11.
On the same count and under the same terms, under TAAAGCATTTGGAACAACTCTT stands 0.169.
The sequence TATATTTAGAAGAATGACGAGC displayed a sensor-assay potency score (higher = more potent) of -0.483.
Same read-out and setting: then TTTGAATACCACACAGACCAGC, with -1.01.
In turn, TTGAAGCAGAGTCTCTAACAGC yielded a sensor-assay potency score (higher = more potent) of -0.854.
TTCAGTATCTCTAAAACTGCAA: the sensor-assay potency score (higher = more potent) is -0.132.
Take TTACCATGCTGAATTGTCCAGA: the sensor-assay potency score (higher = more potent) is -0.037.
TAAGTGATGAAAATGCTCCCAT yielded a sensor-assay potency score (higher = more potent) of 0.574.
With TCTCTAACAGCAATCGTACTGG, the sensor-assay potency score (higher = more potent) was -0.178.

Another test has as its target CMAS. The description is as above. The conditions noted are these: shRNA.
In turn, TAGAGCTGTCTTTTGAAACTTC registered a sensor-assay potency score (higher = more potent) of 0.56.
On the same count and under the same terms, then TTCATCTACAACTGCTAGCTTG, with -0.562.
On the same count and under the same terms, under TACATTTGCAAATGTATCCAAC stands -0.636.
TTTCACTCCATCGAAACTGATG displayed a sensor-assay potency score (higher = more potent) of -0.871.
On the same count and under the same terms, under TTCGATGAACTTGTGCACCAAA stands -0.973; under TTTGAAACTTCAGAACTTCTTC, 0.8.
Still for that read-out and setting: under TATATATATATCACAAACCAAA stands -1.7.
For the sequence TAGTGAGGTAGAGCTGTCTTTT, the sensor-assay potency score (higher = more potent) was -0.742.
TCATCTACAACTGCTAGCTTGT registered a sensor-assay potency score (higher = more potent) of -0.405.
Still for that read-out and setting: under TACAACTGCTAGCTTGTCTGAT stands -0.274; under TTCTTTAATAAACTTATCCCAA, -0.589; under TTTAGCTGGATTTAAATTCAGA, -0.846.

A further test deals with CMIP. Described as above. The conditions noted are these: shRNA.
The sequence TTCTCTGAGAGCAGTTTCGAGA showed a sensor-assay potency score (higher = more potent) of -0.721.
The same measure, in the same setting: then TTTTTGGTCTTGTAACAGGAGC, with -1.29; and TCTTTCAAGACAACTTCCCAGC, with -0.735.
